# Test results from publication PMC7862700, “An all-to-all approach to the identification of sequence-specific readers for epigenetic DNA modifications on cytosine”.
# Assays:
# Assay in all cases: DAPPL (digital affinity profiling via proximity ligation, sequencing); 10 mM Tris-HCl pH 7.5, 50 mM NaCl, 1 mM DTT, 4% glycerol, room temperature, 30 min; GST-TFs on glutathione beads, 16-mer random dsDNA library, 0.1% formaldehyde crosslink after washing; high values mean tight binding
# FEV = target: T1, FEV (Homo sapiens, UniProt Q99581 1-238); conditions: protein: recombinant; tags: N-terminal GST; dsDNA, one strand shown
# T1 sequence: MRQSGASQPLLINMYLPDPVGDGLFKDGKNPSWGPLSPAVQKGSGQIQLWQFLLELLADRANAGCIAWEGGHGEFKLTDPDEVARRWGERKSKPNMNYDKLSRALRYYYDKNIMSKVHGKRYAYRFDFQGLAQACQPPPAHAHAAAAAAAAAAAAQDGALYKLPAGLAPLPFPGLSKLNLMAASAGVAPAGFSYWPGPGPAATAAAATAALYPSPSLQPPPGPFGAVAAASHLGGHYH
# Procedure, shortened: (§1)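 Beads coated with glutathione captured GST-fused human transcription factors that had been expressed in yeast, and the factors were then given DNA barcodes and pooled with a tag-only sample. The pools were incubated with 200 nmole of a random double-stranded 16-mer DNA library in Tris/NaCl/DTT/glycerol buffer for 30 min at room temperature, washed, crosslinked with 0.1% formaldehyde and proximity-ligated with BsaI/T4 ligase at 37 °C for 1 h. PCR amplification and Illumina NextSeq500 sequencing came last. Binding signal is each hexamer's read frequency for a factor divided by its frequency for the tag-only sample.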
# ETV5 = ETV5 (Homo sapiens, UniProt P41161 1-510); conditions: protein: recombinant; tags: N-terminal GST; dsDNA, one strand shown
# Procedure, shortened: as §1
# HSF1 = HSF1 (Homo sapiens, UniProt Q00613 1-529); conditions: protein: recombinant; tags: N-terminal GST; chain copies: 3; dsDNA, one strand shown
# Procedure, shortened: as §1
# SPIC = target: T2, SPIC (Homo sapiens, UniProt Q8N5J4 1-248); conditions: protein: recombinant; tags: N-terminal GST; dsDNA, one strand shown
# T2 sequence: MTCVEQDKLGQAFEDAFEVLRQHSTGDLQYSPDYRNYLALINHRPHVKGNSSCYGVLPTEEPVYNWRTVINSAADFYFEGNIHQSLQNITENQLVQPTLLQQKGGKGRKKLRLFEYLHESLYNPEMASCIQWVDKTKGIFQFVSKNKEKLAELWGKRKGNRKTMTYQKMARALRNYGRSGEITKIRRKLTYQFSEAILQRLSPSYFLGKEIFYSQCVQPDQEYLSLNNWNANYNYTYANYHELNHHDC
# Procedure, shortened: as §1
# ELF4 = ELF4 (Homo sapiens, UniProt Q99607 1-663); conditions: protein: recombinant; tags: N-terminal GST; dsDNA, one strand shown
# Procedure, shortened: as §1
# ELK4 = target: T3, ELK4 (Homo sapiens, UniProt P28324-2 1-405); conditions: protein: recombinant; tags: N-terminal GST; dsDNA, one strand shown
# T3 sequence: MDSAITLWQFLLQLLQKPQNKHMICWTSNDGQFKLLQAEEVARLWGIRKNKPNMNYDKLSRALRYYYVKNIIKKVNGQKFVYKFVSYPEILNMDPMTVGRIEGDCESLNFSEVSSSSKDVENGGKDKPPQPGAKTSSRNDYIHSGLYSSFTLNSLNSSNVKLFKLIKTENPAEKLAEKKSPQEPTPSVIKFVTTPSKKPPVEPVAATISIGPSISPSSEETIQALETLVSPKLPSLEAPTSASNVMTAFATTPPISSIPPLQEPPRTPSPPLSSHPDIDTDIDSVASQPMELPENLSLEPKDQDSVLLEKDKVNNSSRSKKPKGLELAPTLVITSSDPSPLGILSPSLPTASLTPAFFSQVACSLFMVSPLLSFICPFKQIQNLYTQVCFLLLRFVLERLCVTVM
# Procedure, shortened: as §1
# ETV2 = target: T4, ETV2 (Homo sapiens, UniProt O00321 1-342); conditions: protein: recombinant; tags: N-terminal GST; dsDNA, one strand shown
# T4 sequence: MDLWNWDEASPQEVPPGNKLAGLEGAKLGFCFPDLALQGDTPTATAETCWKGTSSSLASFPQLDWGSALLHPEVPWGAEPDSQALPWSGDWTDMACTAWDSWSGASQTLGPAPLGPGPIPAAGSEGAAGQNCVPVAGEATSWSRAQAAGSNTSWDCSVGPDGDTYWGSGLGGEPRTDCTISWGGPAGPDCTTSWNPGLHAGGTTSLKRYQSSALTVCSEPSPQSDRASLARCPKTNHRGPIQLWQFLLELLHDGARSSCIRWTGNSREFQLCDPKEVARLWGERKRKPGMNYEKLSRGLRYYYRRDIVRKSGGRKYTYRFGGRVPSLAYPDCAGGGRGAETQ
# Procedure, shortened: as §1
# ELF3 = target: T5, ELF3 (Homo sapiens, UniProt P78545 1-371); conditions: protein: recombinant; tags: N-terminal GST; dsDNA, one strand shown
# T5 sequence: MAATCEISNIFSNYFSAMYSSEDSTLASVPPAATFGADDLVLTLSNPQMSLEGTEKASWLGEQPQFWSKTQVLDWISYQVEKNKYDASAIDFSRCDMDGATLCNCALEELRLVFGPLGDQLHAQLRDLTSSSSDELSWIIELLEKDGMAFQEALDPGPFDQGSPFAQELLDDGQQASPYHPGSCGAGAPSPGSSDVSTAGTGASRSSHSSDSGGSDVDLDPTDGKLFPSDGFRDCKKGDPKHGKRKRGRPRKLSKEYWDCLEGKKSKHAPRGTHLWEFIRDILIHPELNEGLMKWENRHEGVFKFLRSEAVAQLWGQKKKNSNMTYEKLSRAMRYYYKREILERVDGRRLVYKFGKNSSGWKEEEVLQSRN
# Procedure, shortened: as §1
# CRX = CRX (Homo sapiens, UniProt O43186 1-299); conditions: protein: recombinant; tags: N-terminal GST; dsDNA, one strand shown
# Procedure, shortened: as §1
# ETV1 = ETV1 (Homo sapiens, UniProt P50549 1-477); conditions: protein: recombinant; tags: N-terminal GST; dsDNA, one strand shown
# Procedure, shortened: as §1
# ERF = target: T6, ERF (Homo sapiens, UniProt P50548 1-548); conditions: protein: recombinant; tags: N-terminal GST; dsDNA, one strand shown
# T6 sequence: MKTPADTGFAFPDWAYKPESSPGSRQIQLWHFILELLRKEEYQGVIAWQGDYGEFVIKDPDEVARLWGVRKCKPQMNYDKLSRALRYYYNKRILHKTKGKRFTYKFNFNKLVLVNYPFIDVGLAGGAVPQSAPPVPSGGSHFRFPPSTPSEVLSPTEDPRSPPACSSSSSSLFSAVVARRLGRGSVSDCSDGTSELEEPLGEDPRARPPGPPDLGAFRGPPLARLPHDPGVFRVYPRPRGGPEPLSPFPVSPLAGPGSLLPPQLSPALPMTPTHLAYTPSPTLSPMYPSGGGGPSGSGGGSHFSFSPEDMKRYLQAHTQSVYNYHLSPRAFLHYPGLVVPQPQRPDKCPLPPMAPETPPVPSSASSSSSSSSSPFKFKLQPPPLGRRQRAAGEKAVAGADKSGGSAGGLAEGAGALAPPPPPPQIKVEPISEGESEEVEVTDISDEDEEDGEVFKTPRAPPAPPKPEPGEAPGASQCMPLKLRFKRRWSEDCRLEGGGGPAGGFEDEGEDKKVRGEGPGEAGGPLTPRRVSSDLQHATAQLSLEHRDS
# Procedure, shortened: as §1
# ETV3L = target: T7, ETV3L (Homo sapiens, UniProt Q6ZN32 1-361); conditions: protein: recombinant; tags: N-terminal GST; dsDNA, one strand shown
# T7 sequence: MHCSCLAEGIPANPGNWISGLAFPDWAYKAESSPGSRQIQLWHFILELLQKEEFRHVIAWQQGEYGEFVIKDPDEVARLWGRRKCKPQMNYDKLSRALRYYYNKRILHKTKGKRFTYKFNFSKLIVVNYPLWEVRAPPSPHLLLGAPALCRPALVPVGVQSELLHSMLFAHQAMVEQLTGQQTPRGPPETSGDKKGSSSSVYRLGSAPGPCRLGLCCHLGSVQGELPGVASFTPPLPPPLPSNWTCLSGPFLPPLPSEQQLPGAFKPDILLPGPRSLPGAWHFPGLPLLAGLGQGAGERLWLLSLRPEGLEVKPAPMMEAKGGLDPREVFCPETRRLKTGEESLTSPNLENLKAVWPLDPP
# Procedure, shortened: as §1
# ETS2 = target: T8, ETS2 (Homo sapiens, UniProt P15036 1-469); conditions: protein: recombinant; tags: N-terminal GST; dsDNA, one strand shown
# T8 sequence: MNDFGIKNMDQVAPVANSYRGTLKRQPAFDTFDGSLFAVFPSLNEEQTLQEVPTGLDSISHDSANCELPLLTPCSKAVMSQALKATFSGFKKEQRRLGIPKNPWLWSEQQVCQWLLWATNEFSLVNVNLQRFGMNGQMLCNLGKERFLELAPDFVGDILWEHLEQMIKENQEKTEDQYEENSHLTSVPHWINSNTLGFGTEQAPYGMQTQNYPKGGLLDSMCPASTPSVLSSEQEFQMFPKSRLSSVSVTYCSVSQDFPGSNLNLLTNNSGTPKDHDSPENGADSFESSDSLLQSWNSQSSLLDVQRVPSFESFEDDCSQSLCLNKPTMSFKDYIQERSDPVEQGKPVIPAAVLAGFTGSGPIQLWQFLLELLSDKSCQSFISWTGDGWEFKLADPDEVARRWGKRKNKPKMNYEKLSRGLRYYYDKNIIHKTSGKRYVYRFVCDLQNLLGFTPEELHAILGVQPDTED
# Procedure, shortened: as §1
# SPDEF = target: T9, SPDEF (Homo sapiens, UniProt O95238 1-335); conditions: protein: recombinant; tags: N-terminal GST; dsDNA, one strand shown
# T9 sequence: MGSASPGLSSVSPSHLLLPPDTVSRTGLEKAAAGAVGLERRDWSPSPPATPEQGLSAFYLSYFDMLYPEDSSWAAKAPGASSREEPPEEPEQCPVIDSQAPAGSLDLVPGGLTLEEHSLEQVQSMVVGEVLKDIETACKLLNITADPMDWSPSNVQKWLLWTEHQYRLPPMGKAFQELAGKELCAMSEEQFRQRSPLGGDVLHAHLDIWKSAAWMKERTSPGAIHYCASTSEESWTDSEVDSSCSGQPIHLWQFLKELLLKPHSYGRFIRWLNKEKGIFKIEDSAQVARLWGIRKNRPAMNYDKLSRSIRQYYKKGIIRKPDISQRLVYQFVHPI
# Procedure, shortened: as §1
# ETV7 = target: T10, ETV7 (Homo sapiens, UniProt Q9Y603 1-341); conditions: protein: recombinant; tags: N-terminal GST; dsDNA, one strand shown
# T10 sequence: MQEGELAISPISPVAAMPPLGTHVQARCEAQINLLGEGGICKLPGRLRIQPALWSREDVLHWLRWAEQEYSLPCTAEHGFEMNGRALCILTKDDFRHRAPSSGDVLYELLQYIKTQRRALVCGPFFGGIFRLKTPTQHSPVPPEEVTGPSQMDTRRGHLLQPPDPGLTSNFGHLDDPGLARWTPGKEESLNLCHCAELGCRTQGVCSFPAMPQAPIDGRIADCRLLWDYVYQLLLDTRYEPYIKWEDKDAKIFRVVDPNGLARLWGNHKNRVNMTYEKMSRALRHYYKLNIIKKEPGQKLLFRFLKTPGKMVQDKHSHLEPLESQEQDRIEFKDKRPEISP
# Procedure, shortened: as §1
# ELF5 = target: T11, ELF5 (Homo sapiens, UniProt Q9UKW6-2 1-255); conditions: protein: recombinant; tags: N-terminal GST; dsDNA, one strand shown
# T11 sequence: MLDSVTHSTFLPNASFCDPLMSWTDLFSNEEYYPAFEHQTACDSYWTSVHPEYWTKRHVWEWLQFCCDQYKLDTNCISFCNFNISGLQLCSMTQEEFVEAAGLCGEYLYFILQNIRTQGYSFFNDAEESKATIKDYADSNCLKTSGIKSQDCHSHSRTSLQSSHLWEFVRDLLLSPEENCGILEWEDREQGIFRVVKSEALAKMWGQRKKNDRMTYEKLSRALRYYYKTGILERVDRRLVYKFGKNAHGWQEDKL
# Procedure, shortened: as §1
# ETV3 = target: T12, ETV3 (Homo sapiens, UniProt P41162-2 1-143); conditions: protein: recombinant; tags: N-terminal GST; dsDNA, one strand shown
# T12 sequence: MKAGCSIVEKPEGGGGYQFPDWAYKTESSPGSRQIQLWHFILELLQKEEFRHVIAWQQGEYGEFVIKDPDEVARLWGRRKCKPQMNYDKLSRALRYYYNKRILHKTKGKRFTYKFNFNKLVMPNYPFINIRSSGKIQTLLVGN
# Procedure, shortened: as §1
# ETV6 = ETV6 (Homo sapiens, UniProt P41212 1-452); conditions: protein: recombinant; tags: N-terminal GST; dsDNA, one strand shown
# Procedure, shortened: as §1
# Sequence of ETV6 (P41212 whole entry): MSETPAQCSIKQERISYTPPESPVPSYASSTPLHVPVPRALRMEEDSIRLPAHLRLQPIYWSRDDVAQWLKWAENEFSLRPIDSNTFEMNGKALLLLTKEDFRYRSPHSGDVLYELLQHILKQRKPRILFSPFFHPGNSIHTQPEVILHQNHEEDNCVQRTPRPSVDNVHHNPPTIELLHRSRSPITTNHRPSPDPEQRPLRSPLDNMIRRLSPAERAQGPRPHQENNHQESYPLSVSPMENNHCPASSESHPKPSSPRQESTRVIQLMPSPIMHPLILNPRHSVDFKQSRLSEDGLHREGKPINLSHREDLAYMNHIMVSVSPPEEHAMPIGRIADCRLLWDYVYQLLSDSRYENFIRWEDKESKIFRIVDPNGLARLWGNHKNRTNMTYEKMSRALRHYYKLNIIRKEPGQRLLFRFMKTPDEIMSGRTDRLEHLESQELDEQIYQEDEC
# Sequence of ETV1 (P50549 whole entry): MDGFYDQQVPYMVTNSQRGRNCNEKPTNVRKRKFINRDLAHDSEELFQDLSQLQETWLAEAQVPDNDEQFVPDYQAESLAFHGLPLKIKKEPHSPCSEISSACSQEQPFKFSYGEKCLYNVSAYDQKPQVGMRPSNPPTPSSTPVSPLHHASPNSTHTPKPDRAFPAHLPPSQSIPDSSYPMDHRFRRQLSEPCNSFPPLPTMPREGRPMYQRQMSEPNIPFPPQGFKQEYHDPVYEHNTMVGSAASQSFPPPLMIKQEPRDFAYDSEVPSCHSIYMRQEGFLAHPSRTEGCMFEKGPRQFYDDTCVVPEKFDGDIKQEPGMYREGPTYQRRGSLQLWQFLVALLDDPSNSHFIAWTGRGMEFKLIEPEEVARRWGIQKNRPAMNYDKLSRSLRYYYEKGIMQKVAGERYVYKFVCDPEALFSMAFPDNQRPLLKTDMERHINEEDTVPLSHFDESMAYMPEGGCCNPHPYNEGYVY
# Sequence of HSF1 (Q00613 whole entry): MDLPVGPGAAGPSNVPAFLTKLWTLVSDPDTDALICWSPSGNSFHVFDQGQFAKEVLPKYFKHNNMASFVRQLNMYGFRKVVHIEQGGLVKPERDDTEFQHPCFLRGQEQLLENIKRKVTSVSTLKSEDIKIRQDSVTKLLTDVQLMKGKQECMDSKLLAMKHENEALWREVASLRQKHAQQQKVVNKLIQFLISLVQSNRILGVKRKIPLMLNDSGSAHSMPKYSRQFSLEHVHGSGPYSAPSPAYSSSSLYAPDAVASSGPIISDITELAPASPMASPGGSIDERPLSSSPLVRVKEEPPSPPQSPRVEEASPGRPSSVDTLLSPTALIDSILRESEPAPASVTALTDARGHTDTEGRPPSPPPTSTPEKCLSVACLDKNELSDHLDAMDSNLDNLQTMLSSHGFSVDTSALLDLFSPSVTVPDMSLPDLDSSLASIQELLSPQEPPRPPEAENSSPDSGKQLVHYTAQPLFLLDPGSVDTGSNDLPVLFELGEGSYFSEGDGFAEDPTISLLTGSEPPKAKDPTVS
# Sequence of CRX (O43186 whole entry): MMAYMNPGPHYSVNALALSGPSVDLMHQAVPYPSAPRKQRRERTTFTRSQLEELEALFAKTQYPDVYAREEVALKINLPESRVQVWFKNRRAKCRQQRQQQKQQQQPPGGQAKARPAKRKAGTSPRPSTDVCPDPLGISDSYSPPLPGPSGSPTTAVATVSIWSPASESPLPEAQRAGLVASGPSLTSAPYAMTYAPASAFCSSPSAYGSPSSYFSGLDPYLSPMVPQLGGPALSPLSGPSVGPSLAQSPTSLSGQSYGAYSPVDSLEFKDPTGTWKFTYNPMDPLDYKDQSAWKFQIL
# Sequence of ETV5 (P41161 whole entry): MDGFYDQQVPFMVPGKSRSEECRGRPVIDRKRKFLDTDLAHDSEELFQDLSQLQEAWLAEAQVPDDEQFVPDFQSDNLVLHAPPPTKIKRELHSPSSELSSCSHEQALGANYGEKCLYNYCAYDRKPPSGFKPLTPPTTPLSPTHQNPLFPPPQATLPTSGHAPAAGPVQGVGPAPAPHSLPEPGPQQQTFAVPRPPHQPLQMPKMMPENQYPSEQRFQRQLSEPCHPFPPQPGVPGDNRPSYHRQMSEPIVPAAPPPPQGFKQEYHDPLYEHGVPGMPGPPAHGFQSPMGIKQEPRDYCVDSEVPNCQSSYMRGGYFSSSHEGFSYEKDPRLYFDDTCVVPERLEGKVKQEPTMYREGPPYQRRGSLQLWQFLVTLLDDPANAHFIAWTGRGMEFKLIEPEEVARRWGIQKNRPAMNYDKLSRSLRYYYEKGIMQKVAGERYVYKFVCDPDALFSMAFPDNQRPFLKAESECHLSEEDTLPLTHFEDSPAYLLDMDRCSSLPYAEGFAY
# Sequence of ELF4 (Q99607 whole entry): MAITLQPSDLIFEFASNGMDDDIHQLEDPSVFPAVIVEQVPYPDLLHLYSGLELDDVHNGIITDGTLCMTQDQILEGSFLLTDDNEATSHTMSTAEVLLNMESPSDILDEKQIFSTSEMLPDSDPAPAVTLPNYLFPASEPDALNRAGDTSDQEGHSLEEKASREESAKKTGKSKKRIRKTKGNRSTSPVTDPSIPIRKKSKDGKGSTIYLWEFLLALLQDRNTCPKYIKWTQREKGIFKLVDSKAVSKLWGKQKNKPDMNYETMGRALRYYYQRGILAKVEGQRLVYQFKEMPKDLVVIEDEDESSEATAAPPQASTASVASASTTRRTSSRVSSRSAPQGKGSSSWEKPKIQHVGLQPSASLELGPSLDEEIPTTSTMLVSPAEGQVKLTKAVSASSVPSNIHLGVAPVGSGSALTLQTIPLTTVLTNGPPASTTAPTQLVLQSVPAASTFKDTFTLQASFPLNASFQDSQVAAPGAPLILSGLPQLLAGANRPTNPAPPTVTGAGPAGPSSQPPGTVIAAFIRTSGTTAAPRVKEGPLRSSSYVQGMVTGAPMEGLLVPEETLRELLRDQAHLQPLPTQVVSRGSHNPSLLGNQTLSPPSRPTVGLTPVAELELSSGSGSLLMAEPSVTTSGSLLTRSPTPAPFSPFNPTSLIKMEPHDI
sequence,measurement,setting,value
ACTTTT,binding signal,FEV,"1.25 fold enrichment (6-mer frequency, TF over GST control)"
same,binding signal,ETV5,"1.27 fold enrichment (6-mer frequency, TF over GST control)"
same,binding signal,HSF1,"1.25 fold enrichment (6-mer frequency, TF over GST control)"
same,binding signal,SPIC,"1.35 fold enrichment (6-mer frequency, TF over GST control)"
same,binding signal,ELF4,"1.32 fold enrichment (6-mer frequency, TF over GST control)"
same,binding signal,ELK4,"1.25 fold enrichment (6-mer frequency, TF over GST control)"
same,binding signal,ETV2,"1.25 fold enrichment (6-mer frequency, TF over GST control)"
same,binding signal,ELF3,"1.45 fold enrichment (6-mer frequency, TF over GST control)"
same,binding signal,CRX,"1.25 fold enrichment (6-mer frequency, TF over GST control)"
same,binding signal,ETV1,"1.32 fold enrichment (6-mer frequency, TF over GST control)"
same,binding signal,ERF,"1.26 fold enrichment (6-mer frequency, TF over GST control)"
same,binding signal,ETV3L,"1.25 fold enrichment (6-mer frequency, TF over GST control)"
same,binding signal,ETS2,"1.25 fold enrichment (6-mer frequency, TF over GST control)"
same,binding signal,SPDEF,"1.25 fold enrichment (6-mer frequency, TF over GST control)"
same,binding signal,ETV7,"1.36 fold enrichment (6-mer frequency, TF over GST control)"
same,binding signal,ELF5,"1.26 fold enrichment (6-mer frequency, TF over GST control)"
same,binding signal,ETV3,"1.31 fold enrichment (6-mer frequency, TF over GST control)"
same,binding signal,ETV6,"1.34 fold enrichment (6-mer frequency, TF over GST control)"
